From PubChem BioAssay AID651965 (National Center for Advancing Translational Sciences (NCATS), 2013)
Among all 340,000 compounds or so, about 6,400 (1.9%) were called active. Roughly 4% stayed inconclusive and do not appear here. Only a selection was taken, and actives are over-represented in it overall. Values without a mark were called inactive. Calls follow the shape of the dose curve; as a rule, active = well fitted falling curve with a large enough effect; inconclusive = small, poorly fitted or top-dose-only effect; inactive = no such curve, though single readings can be large or run the other way.

Each molecule was assayed against ATP-dependent Clp protease proteolytic subunit (Bacillus subtilis (strain 168)) (UniProt P80244) (assay: qHTS Assay for Activators of ClpP). Conditions: purified B. subtilis ClpP, FRET peptide cleavage, 20 min; series mostly up to 57.5 µM; activity change, negative = active: at the top concentration.
Sequence of ATP-dependent Clp protease proteolytic subunit (Bacillus subtilis (strain 168)) (P80244 whole entry, looked up): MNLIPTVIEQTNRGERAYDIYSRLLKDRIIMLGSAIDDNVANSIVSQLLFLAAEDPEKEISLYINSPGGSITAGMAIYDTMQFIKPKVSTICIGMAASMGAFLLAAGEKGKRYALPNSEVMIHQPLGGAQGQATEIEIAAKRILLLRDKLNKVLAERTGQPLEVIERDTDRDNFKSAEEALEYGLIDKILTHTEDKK
Description: The Clp protease proteolytic subunit (ClpP) is the core unit of the Clp complex belonging to the peptidase family S14 that hydrolyzes protein into small peptides in the presence of ATP and magnesium. It is ubiquitously expressed and is the major protease in bacteria. […] Unlike common antibiotics that simply interfere with the essential enzyme activity, ADEP binding activates the ClpP core in the absence of the regulatory Clp-ATPases leading to uncontrolled proteolysis and eventually cell death. Activators binding to the docking site on ClpP can also block formation of the ClpXP and ClpA/C-P holoenzyme complexes interfering with the normal biological functions of ClpP and thus have the potential to become new anti-microbials.
To identify activators of ClpP, a FRET based quenching reversal assay was developed using a purified B. subtilis ClpP and a decapeptide substrate (FRET-FV). The FRET-FV is tagged with a fluorescent molecule amino benzoic acid (donor) at the N-terminus and a nitrotyrosine quencher (acceptor) at the C-terminus. FRET-FV cleaves upon activation of ClpP with ADEP treatement and reverses the quenching effect of the nitrotyrosine causing an increase in fluorescence emission signal at 430nm. This assay was used to screen the Molecular Libraries Small Molecule Repository (MLSMR).
NIH Molecular Libraries Probe Production Centers Network [MLPCN]
NIH Chemical Genomics Center [NCGC]
Assay Submitter (PI): Michael Maurizi, National Cancer Institute
Two and a half microL/well of purified enzyme solution (final concentrations 10 microg/mL B. subtilis ClpP in 100 mM Tris/HCl pH8, 100 mM KCl, 0.05% low protease BSA, 2.5% glycerol, 0.01% Tween-20 buffer) was dispensed into 1536-well assay plates (Greiner, black solid, medium-binding plates) with Aurora Discovery BioRAPTR Flying Reagent Dispenser (FRD, Beckton-Dickenson). Compound solution (23 nL) was transferred to the assay plate using Kalypsys pin tool equipped with a 1536-pin tool. […] FRET signals at time 0 and after 20 min room temperature incubation were obtained using the PerkinElmer Envision plate reader with 320nm excitation and 430nm emission filters. Delta FRET value (Time 20 - Time 0) was calculated and normalized to the delta FRET value of positive control ADEP (5.8 microM final concentration) and negative control DMSO and no enzyme wells.
Also: the source files actives as falling curves though it sought activators and does not explain the sign; nearly all actives have a fitted effect of over 65% in size.
Potency is read from the fitted curve at half-maximal effect.

| SMILES | activity change, negative = active [%] | Potency |
| --- | --- | --- |
| Cc1cc(N2CCN(S(=O)(=O)c3ccc(C)c(C)c3)CC2)c2ccccc2n1 | -5.15 |  |
| CC(C)(C)c1ccc(C(=O)NCc2ccco2)cc1 | -0.141 |  |
| O=C(Cc1cccc2ccccc12)Nc1ccc2oc(-c3ccccc3)nc2c1 |  | 20 µM (active) |
| Cc1cc2nc(-c3ccc(F)cc3)c(Cc3ccsc3)n2c(C)c1Br | -3.99 |  |
| COc1ccc(C(=O)Nc2nc(-c3ccc(S(=O)(=O)N4CCOCC4)cc3)cs2)cc1 | -13 |  |
| FC(F)(F)COc1nc(N2CCCCC2)nc(N2CCNCC2)n1 | 0.515 |  |
| Cc1ccc(CN(C(=O)c2ccccc2[N+](=O)[O-])c2ccccn2)cc1 | 0.425 |  |
| CCc1ccc2[nH]c(=O)c(Cc3ccccc3)c(O)c2c1 | 3.85 |  |
| COc1ccc(C(O)c2nc(-c3ccc4c(c3)OCO4)cs2)cc1 (stereo not drawn) | 0.0628 |  |
| COc1ccc(CC(=O)Nc2c(C(N)=O)oc3ccccc23)cc1 | -4.43 |  |
| Cc1nn(-c2ccccc2)c2c1C(c1ccc(F)cc1)C(C#N)=C(N)O2 (stereo not drawn) | -14.9 |  |
| COc1ccc(C(=O)N2CCC(C(=O)Nc3ccc(C)cc3)CC2)cc1 | 0.262 |  |
| Cc1cccc(Cn2c(=O)n(CCC(=O)NCCc3ccc(Cl)cc3)c(=O)c3sccc32)c1 | -1.47 |  |
| CN(C(=O)c1cc2c(=O)n3ccccc3nc2s1)C1CCCCC1 |  | 3.16 µM (active) |
| Cc1ccc(-c2cn3c(n2)sc2cc(C(=O)NCCCc4ccccc4)ccc23)cc1 |  | 15.8 µM (active) |
| CCC1(CC)Cc2ccccc2-c2nc(CCl)[nH]c(=O)c21 | -8.14 |  |
| COc1ccc(C(=O)NCC2CCCO2)cc1S(=O)(=O)NCc1ccc(Cl)cc1 (stereo not drawn) | -4.36 |  |
| CCc1nc(Nc2ccc(NC(C)=O)cc2)c2oc3ccccc3c2n1 | 35.9 |  |
| Cc1ccc(NC(=O)CN(C)C(=O)COC(=O)c2nccnc2N)cc1 | 4.55 |  |
| COc1ccccc1CNC(=O)c1cc(-c2cc(Cl)ccc2C)n[nH]1 | -0.552 |  |
| CC1(C(=O)NCC2CCOCC2)Cc2c(-c3cccc(C(N)=O)c3)ccnc2O1 (stereo not drawn) | -12.4 |  |
| O=c1[nH][nH]c2c1[C@H](c1ccc(Cl)cc1)O[C@H](CCc1ccccc1)C2 | -0.921 |  |
| COc1cccc2c1cc1c(=O)n(CC(=O)N3CCN(c4ccccc4)CC3)nc(C)n12 |  | 25.1 µM (active) |
| Cc1ccc(N2CC(C(=O)N3CCC4(CC3)CC(=O)c3ccccc3O4)CC2=O)cc1C (stereo not drawn) |  | 28.2 µM (active) |

| SMILES | activity change, negative = active [%] | Potency |
| --- | --- | --- |
| O=C(NCc1ccc(F)cc1)c1cc(C2CCCCN2C(=O)c2cccs2)on1 (stereo not drawn) | 1.26 |  |
| O=C(NCc1ccc2c(c1)OCO2)c1c(O)nc2sccn2c1=O | -1.8 |  |
| COC(=O)c1ccc2nc(-c3ccc(C)cc3)c(Cc3ccc(OC)cc3C)n2c1 | 5.5 |  |
| CCOc1cc(C(C(=O)NCC2CCCO2)N(C(=O)Cn2nnc3ccccc32)c2cccc(OC)c2)ccc1O (stereo not drawn) | -0.295 |  |
| CN1C(=O)c2ccc(C(=O)Nc3ccc(Br)cn3)cc2C1=O | -1.62 |  |
| CC1=C(C(=O)Nc2ccccc2)C(c2ccc(C)cc2)n2nc(SCc3ccccc3C)nc2N1 (stereo not drawn) | -3.48 |  |
| COc1cccc(-n2cc(C(=O)NCc3cccc(Cl)c3)c3ccccc3c2=O)c1 |  | 25.1 µM (active) |
| Cc1ccc2c(c1)c1ncn(Cc3ccc(F)cc3)c(=O)c1n2C | 3.72 |  |
| CCN1CCN(C(=O)CN(C)S(=O)(=O)c2ccc(OC)cc2)CC1 | 1.17 |  |
| CCOC(=O)C1CCCN(C(=O)c2cc(-c3cccs3)oc2C)CC1 (stereo not drawn) | -7.21 |  |
| CSc1ccccc1-c1nnc(NC(=O)c2ccc3c(c2)OCCO3)o1 | 4.31 |  |
| CCc1cc(C(=O)N(CC)CC(=O)Nc2c(F)cccc2F)sc1C | -1.44 |  |
| COc1ccc(C(=O)Nc2c(Cl)cc(Cl)cc2C(=O)N2CCC(C)CC2)cc1 |  | 15.8 µM (active) |
| COc1ccc(-c2ccnc(SCC(=O)N3CCOCC3)n2)cc1 |  | 15.8 µM (active) |
| O=C(Nc1ccn(Cc2ccccc2)n1)c1n[nH]c([N+](=O)[O-])c1Cl |  | 22.4 µM (active) |
| COc1ccc(-n2c(-c3ccc(Cl)cc3)n[nH]c2=S)c(OC)c1 | -16.5 |  |
| CCCCOCCCNC(=O)C[C@@H]1C[C@@]2(C(=O)OC)CCCCC=C2N(CCC2=CCCCC2)C1=O | 1.12 |  |
| CC(=O)Nc1cc(C(=O)NCc2ccc(F)cc2)ccc1Sc1ccc(F)cc1 | 0.223 |  |
| CN1CCN(C(=O)c2ccc(NC(=O)c3ccc(Br)o3)cc2)CC1 | 1.14 |  |
| CN(C)c1ccc(/C=N/NC(=O)c2ccc(Cn3cc(Br)cn3)o2)cc1 | -1.66 |  |
| C=CCn1c(-c2sc(-c3ccccc3)nc2C)n[nH]c1=S | -0.756 |  |
| COc1cc2c(cc1NC(=O)CN1CCN(S(=O)(=O)c3ccc(F)cc3)CC1)oc1ccccc12 |  | 11.2 µM (active) |
| CCCS(=O)(=O)NC(=O)C1(C)CCCN(C(=O)c2cc(C)on2)C1 (stereo not drawn) | -2.31 |  |
| CC(C)(C)NC(=O)C(CCc1ccccc1)n1c(=O)c(-c2ccccc2)nc2ccccc21 (stereo not drawn) | -29.6 |  |
